# Pf apPOL block: Pf-apPOL DNA polymerase inhibition. AID 1794808. Recombinant Pf-apPOL, molecular beacon fluorescence, 1.5 h. 210,000 tested, 0.25% active. inhibition, % at 10 µM
# mHTT CaM bind: inhibitors of human mutant huntingtin-calmodulin interaction; P42858; AlphaScreen His-mHTT/GST-CaM binding, luminescence; inhibition, % at 15 µM; 190,000 tested, 3.6% active;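 also: 0% = both proteins with DMSO and 100% = one protein alone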
# * hit, by the source's call; x = not tested or not shown. In the library only some 3.5% were active in any assay of this set; here they are far more common. Rule as the data show it: active = inhibition above about 50%; inactive = the rest.
SMILES,Pf apPOL block,mHTT CaM bind
Cc1ccc(CSc2nc3[nH]ncc3c(=O)n2-c2ccc(C)cc2)cc1,81*,14
COc1ccccc1CNC(=O)C(C)C1CCN(S(=O)(=O)c2cccs2)CC1 (stereo unspecified),1,-5
Cn1nc(C(=O)NCc2ccc(F)cc2)c2c1CCN(C(=O)c1ccccc1Cl)C2,-7,55*
CCOc1ccc(N2C(=O)CSC2c2cccc([N+](=O)[O-])c2)cc1 (stereo unspecified),4,5
CCOc1ccccc1/C=C1/N=C(c2cc(Br)ccc2OC)OC1=O,-2,-1
COC(=O)c1ccc(NS(=O)(=O)c2ccc3[nH]c4c(c3c2)CCCC4)cc1,1,38
COc1cccc(N2CCN(CC(O)c3ccc4c(c3)OCO4)CC2)c1 (stereo unspecified),2,4
O=C1NC(=Nc2ccccc2Cl)S/C1=C/c1cc2c(cc1Br)OCO2,0,55*
CCC(=O)Nc1ccc(S(=O)(=O)N2CCc3c(nc(-c4ccccc4)[nH]c3=O)C2)cc1,-5,10
CCc1nc2c(c(=O)n1CC(=O)NCc1ccc(C)c(C)c1)CN(Cc1ccccc1)CC2,12,9
N#C/C(=C\c1ccco1)c1nc(-c2ccccc2)cs1,-3,-10
CC(=O)c1cc2c(cc1NC(=O)C1CCCCC1C(=O)O)OCO2 (stereo unspecified),-12,0
O=C1CCCC2=C1C(c1cccs1)C1=C(N2)c2ccccc2C1=O (stereo unspecified),2,31
Cc1oc2ccc(OCc3ccccc3)cc2c1C(=O)O,0,-5
CCCSc1nnc2c(n1)[nH]c1c(C)cccc12,-4,9
Nc1ccc2c(c1)C1C=CCC1C(c1ccc([N+](=O)[O-])cc1)N2 (stereo unspecified),-3,98*
Cc1ccc(C)c(N=C2C(=O)Nc3ccc(Br)cc32)c1,-6,11
CCC(=O)NCc1ccc(N2CCCCCC2)nc1,-2,3
CCC(=O)NC(c1ccccc1Cl)c1cc(Cl)c2cccnc2c1O (stereo unspecified),6,100*
CCOc1ccc2c(c1)OC(=Cc1ccco1)C2=O,1,2
Cc1ccc(N2C(=O)CCC2(C)C(=O)NC2CCCC2)cc1Cl (stereo unspecified),-2,4
CCN1CCN(c2ncc3c(n2)CCN(Cc2cccc(Br)c2)C3)CC1,2,57*
N#Cc1c(Nc2ccc(F)cc2)sc2c(O)cc(=O)[nH]c12,-3,51*
CCc1ccc(S(=O)(=O)NCCC2CCN(C(=O)c3ccccc3)CC2)cc1,-4,39
Cc1ccc(S(=O)(=O)Nc2cccc3ccc(C)nc23)cc1,-8,1
SMILES,Pf apPOL block,mHTT CaM bind
OC(COCC1CC2CCC1C2)CN1CCc2ccccc2C1 (stereo unspecified),0,-2
Cc1c(C(=O)NCc2ccc(F)cc2)oc2ccc(S(=O)(=O)N3CC(C)CC(C)C3)cc12 (stereo unspecified),-10,-4
COCCCNC(=O)C1CCN(Cc2cc3ccccc3n2Cc2ccc(F)cc2)CC1,3,53*
CCC(=O)N1CCc2sc(C(=O)N3CCN(c4cccc(Cl)c4)CC3)cc2C1,2,17
Cc1cc(C(=O)Nc2ccc(NC(=O)c3ccccc3)cc2)ccc1[N+](=O)[O-],7,-4
CC12CCC3C(CCC4CCCCC43C)C1CC(c1nc3ccccc3[nH]1)=C2O (stereo unspecified),-1,-1
COc1cc(-c2ccc(/C=C(\C#N)c3nc4ccc(C)cc4[nH]3)o2)c(OC)cc1Cl,-20,35
CCN1CCN(CCNC(=O)c2cc3cn(C(C)C)cc3s2)CC1,-2,8
O=C(NCc1ccccc1)NCC(O)c1ccc(C(F)(F)F)cc1 (stereo unspecified),-33,-10
Cc1ccccc1CNC(=O)c1cn2ccncc2n1,0,-4
CCc1cc(C2CCCN2C(=O)c2cc(-c3ccccc3OC)on2)on1 (stereo unspecified),-7,-8
COc1ccc(CC(=O)N2CCc3c(c(C(=O)NCc4ccc(F)cc4)nn3C)C2)cc1,-6,74*
O=C1/C(=C/c2cc([N+](=O)[O-])cc(Br)c2O)Sc2ccccc21,-7,89*
C#CC(C)(CC)OCC(O)CN1CCCC(C)C1 (stereo unspecified),-1,-3
COc1ccc2c(c1)CN(c1ccc(Cl)cc1)CO2,-8,51*
Cc1ccc(C2=NC(C(C)C)NC(c3cc(Br)ccc3O)C2)cc1 (stereo unspecified),-3,27
O=C(/C=C/c1ccccc1Cl)NCCc1nc2ccccc2[nH]1,-4,2
NCc1cccc(Oc2ccccc2)c1,-13,-5
Cc1ccc2c(c1)NC1(CCN(C(=O)c3ccc(Cl)cc3)CC1)c1cccn1-2,-6,53*
CCCc1c(C)c2ccc(OC(C)C(=O)OCC)cc2oc1=O (stereo unspecified),-7,-6
O=C(O)COc1ccc2c(c1)OC(=Cc1ccc(Cl)cc1)C2=O,13,5
Cc1cc(N2CCOCC2)nc2ccc(NC(=O)/C=C/c3ccc(Br)cc3)cc12,0,5
